# Measured values reported in the supplement of paper PMC10515830.
# Where a name gives a salt, the structure may show the parent alone.
# System: Danio rerio larvae (5 dpf)
# Experiment: difference in activity during first hour vs DMSO (percentage points); higher = more activity than DMSO
# Details: 10 µM; exposure time 6 h
# Procedure, shortened: (§1)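 Wild-type 5 dpf zebrafish larvae in 96-well plates were given 100 µL egg water containing library compound at 10 µM final for 6 h. After 3 h of exposure, plates at 28.5 ℃ were photographed every 6 s during a 3-h programme of moving lines and 100 ms, 400Hz tones. Z-LaP Tracker (a DeepLabCut model) quantified each behaviour, averaged over 48 larvae per compound. Values are the compound mean minus the DMSO-vehicle control, in percentage points.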
row,SMILES,difference in activity during first hour
1,CNCC[C@H](Oc1cccc2ccccc12)c1cccs1 [(S)-Duloxetine (hydrochloride)],-21
2,NC(=O)Cc1cccc(C(=O)c2ccccc2)c1N [Nepafenac],-6.03
3,CN(C)[C@@H]1C(O)=C(C(N)=O)C(=O)[C@@]2(O)C(O)=C3C(=O)c4c(O)cccc4[C@@](C)(O)[C@H]3[C@H](O)[C@@H]12 [Oxytetracycline],20.6
4,Oc1c(Cl)cc(Cl)c(Cl)c1Cc1c(O)c(Cl)cc(Cl)c1Cl [Hexachlorophene],-18.6
5,Nc1nc(Cl)nc2c1ncn2[C@H]1C[C@H](O)[C@@H](CO)O1 [Cladribine],-3.5
6,Cc1cc(C2CCCCC2)n(O)c(=O)c1 [Ciclopirox],8.43
7,O=C(O)c1cc(/N=N/c2ccc(S(=O)(=O)Nc3ccccn3)cc2)ccc1O [Sulfasalazine],12.9
8,CC(C)(C)c1nc(-c2cccc(NS(=O)(=O)c3c(F)cccc3F)c2F)c(-c2ccnc(N)n2)s1 [Dabrafenib],3.67
9,CN(C/C=C/C#CC(C)(C)C)Cc1cccc2ccccc12 [Terbinafine (hydrochloride)],1.02
10,NNC(=O)c1ccncc1 [Isoniazid],12.7

# System: Danio rerio larvae (5 dpf)
# Experiment: difference in habituation to acoustic stimuli vs DMSO (percentage points); higher = more habituation than DMSO
# Details: 10 µM; exposure time 6 h
# Procedure, shortened: as §1
row,SMILES,difference in habituation to acoustic stimuli
1,COc1c(C)c2c(c(O)c1C/C=C(\C)CCC(=O)O)C(=O)OC2 [Mycophenolic Acid],-0.729
2,CCCc1nc(C(C)(C)O)c(C(=O)OCc2oc(=O)oc2C)n1Cc1ccc(-c2ccccc2-c2nnn[nH]2)cc1 [Olmesartan Medoxomil],-4.7
3,Cc1ccc(N(CC2=NCCN2)c2cccc(O)c2)cc1 [Phentolamine (mesylate)],5.59
4,CNCCCC12CCC(c3ccccc31)c1ccccc12 [Maprotiline (hydrochloride)],0.965
5,CC=CC(=O)N(CC)c1ccccc1C [Crotamiton],4.95
6,CCCCN1C[C@H](O)[C@@H](O)[C@H](O)[C@H]1CO [N-Butyldeoxynojirimycin (hydrochloride)],5.5
7,CCCCC(C)(O)C/C=C/[C@H]1[C@H](O)CC(=O)[C@@H]1CCCCCCC(=O)OC (mixture of isomers) [Misoprostol],7.1
8,CCCCc1ncc(/C=C(\Cc2cccs2)C(=O)O)n1Cc1ccc(C(=O)O)cc1 [Eprosartan (mesylate)],-4.96
9,CC(=O)OCC(=O)[C@@]12OC3(CCCC3)O[C@@H]1C[C@H]1[C@@H]3CCC4=CC(=O)C=C[C@]4(C)[C@@]3(F)[C@@H](O)C[C@@]12C [Amcinonide],-0.863
10,CN1C(=O)CC(C)(c2ccccc2)C1=O (centres undefined) [Methsuximide],4.76
11,CC[C@H](Nc1ncnc2[nH]cnc12)c1nc2cccc(F)c2c(=O)n1-c1ccccc1,-0.933
12,CN(C)CCCN1c2ccccc2Sc2ccc(Cl)cc21 [Chlorpromazine (hydrochloride)],-8.52
13,Clc1ccc2c(c1)C(N1CCNCC1)=Nc1ccccc1O2 [Amoxapine],-1.72
14,C=C1CC[C@H](O)C/C1=C/C=C1\CCC[C@]2(C)[C@@H]([C@H](C)/C=C/[C@H](C)C(C)C)CC[C@@H]12 [Vitamin D2],2.67
15,Cc1cc2nc3c(=O)[nH]c(=O)nc-3n(C[C@H](O)[C@H](O)[C@H](O)COP(=O)(O)O)c2cc1C [Riboflavin 5'-monophosphate (sodium salt hydrate)],5.95
16,CNS(=O)(=O)CCc1ccc2[nH]cc(C3CCN(C)CC3)c2c1 [Naratriptan (hydrochloride)],7.18
17,Cc1ccc(/C(=C\CN2CCCC2)c2cccc(/C=C/C(=O)O)n2)cc1 [Acrivastine],0.73
18,COC(=O)C1=C(C)NC(C)=C(C(=O)OCCN(C)Cc2ccccc2)C1c1cccc([N+](=O)[O-])c1 (centres undefined) [Nicardipine (hydrochloride)],-16.5
19,C[C@H](CS)C(=O)N1CCC[C@H]1C(=O)O [Captopril],-3.07
20,NCCNCCNCCN [Trientine (hydrochloride)],-1.81

row,SMILES,difference in habituation to acoustic stimuli
1,COc1ccc2c(O[C@@H]3C[C@H]4C(=O)N[C@]5(C(=O)NS(=O)(=O)C6CC6)C[C@H]5/C=C\CCCCN(C)C(=O)[C@@H]4C3)cc(-c3nc(C(C)C)cs3)nc2c1C [Simeprevir (sodium salt)],3.8
2,C[C@H](N[C@@H](CCc1ccccc1)C(=O)O)C(=O)N1CCC[C@H]1C(=O)O [Enalaprilat (hydrate)],1.38
3,Cc1nnc(SCC2=C(C(=O)O)N3C(=O)[C@@H](NC(=O)Cn4cnnn4)[C@H]3SC2)s1 [Cefazolin (sodium salt)],-0.463
4,O=C(O)C1(C(=O)O)CCC1.[NH2-].[NH2-].[Pt+2] [Carboplatin],0.48
5,C[N+](C)(C)CCOC(N)=O [Carbamoylcholine (chloride)],1.09
6,C[C@]12CCC(=O)C=C1CC[C@@H]1[C@@H]2[C@@H](O)C[C@@]2(C)[C@H]1CC[C@]2(O)C(=O)CO [Hydrocortisone],1.82
7,COC(=O)N[C@H](C(=O)N1CCC[C@H]1c1ncc(-c2ccc(-c3ccc(-c4cnc([C@@H]5CCCN5C(=O)[C@@H](NC(=O)OC)C(C)C)[nH]4)cc3)cc2)[nH]1)C(C)C [Daclatasvir],0.308
8,CC(C)(C)NC(=O)[C@H]1CC[C@H]2[C@@H]3CC[C@H]4NC(=O)C=C[C@]4(C)[C@H]3CC[C@]12C [Finasteride],-0.24
9,CO[C@H]1C[C@@H]2CC[C@@H](C)[C@@](O)(O2)C(=O)C(=O)N2CCCC[C@H]2C(=O)O[C@H]([C@H](C)C[C@@H]2CC[C@@H](OCCO)[C@H](OC)C2)CC(=O)[C@H](C)/C=C(\C)[C@@H](O)[C@@H](OC)C(=O)[C@H](C)C[C@H](C)/C=C/C=C/C=C/1C [Everolimus],-3.73
10,CNCC[C@H](Oc1cccc2ccccc12)c1cccs1 [(S)-Duloxetine (hydrochloride)],-3.34
11,NC(=O)Cc1cccc(C(=O)c2ccccc2)c1N [Nepafenac],4.01
12,CN(C)[C@@H]1C(O)=C(C(N)=O)C(=O)[C@@]2(O)C(O)=C3C(=O)c4c(O)cccc4[C@@](C)(O)[C@H]3[C@H](O)[C@@H]12 [Oxytetracycline],5.81
13,Oc1c(Cl)cc(Cl)c(Cl)c1Cc1c(O)c(Cl)cc(Cl)c1Cl [Hexachlorophene],-9.66
14,Nc1nc(Cl)nc2c1ncn2[C@H]1C[C@H](O)[C@@H](CO)O1 [Cladribine],-0.582
15,Cc1cc(C2CCCCC2)n(O)c(=O)c1 [Ciclopirox],5.39
16,O=C(O)c1cc(/N=N/c2ccc(S(=O)(=O)Nc3ccccn3)cc2)ccc1O [Sulfasalazine],-2.35
17,CC(C)(C)c1nc(-c2cccc(NS(=O)(=O)c3c(F)cccc3F)c2F)c(-c2ccnc(N)n2)s1 [Dabrafenib],-5.97
18,CN(C/C=C/C#CC(C)(C)C)Cc1cccc2ccccc12 [Terbinafine (hydrochloride)],-1.41
19,NNC(=O)c1ccncc1 [Isoniazid],-2.52
